PubChem BioAssay (NCATS)
Results filed as inconclusive are left out. Activity calls are given as the source filed them. Calls follow the shape of the dose curve; as a rule, active = well fitted curve in either direction with a large enough effect (not every such curve was filed as active); inconclusive = small, poorly fitted or top-dose-only effect, or another doubt; inactive = flat fitted curve, though single readings scatter.

Assay: NFAT Signaling Pathway (AID 444);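 also: carbachol stimulus at about its EC50 of 1 µM final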
Conditions: Jurkat NFAT-bla M1, carbachol, beta-lactamase ratio, 5 h; at 7.69 µM (top of the series) unless noted
Procedure, shortened: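 Jurkat cells with NFAT-driven β-lactamase reporter and co-expressed M1 receptor, stimulated with carbachol (final 1 uM, ~EC50), compound titration, 5 h at 37 °C. CCF4 loaded 1 h at RT; 460/530 nm ratio gave %activity and AC50.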
% is scaled to controls: 0 for no effect and ±100 for the full control effect.

Activity change, negative = inhibition, inactive:
CC(=O)NCCNc1ccnc(-c2ccccc2C(F)(F)F)n1 -3.29%
CCNc1ncc2nc(-c3cc(F)cc(F)c3)c(=O)n(C[C@H]3CCCO3)c2n1 8.04%
COc1cccc(-c2cncnc2N(C)Cc2ccco2)c1 -25.9%
COc1ccccc1-c1ccc2ncnc(NC3CCNCC3)c2c1 5.17%
O=c1cnc2cnc(N3CCOCC3)nc2n1C1CC1 -1.07%
CCNc1ncc2nc(C)c(=O)n(-c3ccc(OC)cc3)c2n1 14.3%
CCNc1ncc2nc(C)c(=O)n(Cc3cccs3)c2n1 -12.9%
Cn1c(=O)c(-c2cccs2)nc2cncnc21 2.85%
CN(C)c1ncc2ncc(=O)n(C3CC3)c2n1 -1.2%
CCNc1ncc2nc(C)c(=O)n(Cc3ccc(F)cc3)c2n1 -0.858%
CN(C)C(=O)c1ccc(-c2nc(NC3CCNCC3)c3ccccc3n2)cc1 12.4%
COc1cccc(Nc2ncc3nc(C)c(=O)n(C)c3n2)c1 -5.64%
Cc1cnc(CNc2ncncc2-c2cccc(C#N)c2)cn1 1.24%
Cc1nc2cnc(Nc3ccccc3)nc2n(C2CC2)c1=O 1.3%
CCNc1ncc2nc(C)c(=O)n(C3CC3)c2n1 -13.9%
CCNc1ncc2nc(-c3cn(C)c4ccccc34)c(=O)n(-c3ccc(OC)cc3)c2n1 -8.46%
CN(C)C(=O)c1ccc(-c2cncnc2N2CCNCC2)cc1 10.6%
Cc1noc(C)c1-c1ccc2ncnc(NC3CCNCC3)c2c1 -27.4%
CCNc1ncc2nc(C)c(=O)n(C)c2n1 2.38%
COc1ccc(CNc2ncncc2-c2cccnc2)c(OC)c1 4.08%
COc1ccc(-n2c(=O)cnc3cnc(N4CCOCC4)nc32)cc1 1.82%
Fc1ccc(Nc2ncncc2-c2ccoc2)cc1 2.9%
Cn1c(=O)cnc2cnc(OCc3ccccc3)nc21 0.699%
COc1cccc(Nc2ncc3nc(C)c(=O)n(CCc4ccccc4)c3n2)c1 3.56%
COc1ccc2[nH]cc(CCNc3ncncc3-c3c(C)noc3C)c2c1 -0.0502%
Cc1noc(C)c1-c1cc(Nc2ccccc2)ncn1 -3.87%
COc1ccc(Oc2ncc3ncc(=O)n(C)c3n2)cc1 -6.92%
COCCNc1cc(-c2ccccc2C)ncn1 5.56%
CS(=O)(=O)Nc1cccc(-c2cncnc2Nc2ccc(F)cc2)c1 26%
c1ccc2c(NC3CCNCC3)nc(-c3ccoc3)nc2c1 5.13%
c1csc(CNc2cc(-c3ccoc3)ncn2)c1 -2.52%
COc1ccc(CNc2cc(-c3ccoc3)ncn2)c(OC)c1 0.143%
O=c1cnc2cnc(Nc3ccccc3)nc2n1Cc1ccc(F)cc1 3.72%
COc1ccccc1-c1cc(NCc2ccccc2)ncn1 -5.25%
N#Cc1cccc(-c2cncnc2NCc2cccs2)c1 -0.972%
CNc1cc(-c2c(C)noc2C)ncn1 3.01%
